# A selection: hits, their analogues and other compounds. The true share with any hit is near 12%.
# Sfp PPTase inh: inhibitors of Bacillus subtilis Sfp phosphopantetheinyl transferase. 310,000 tested, 3.5% active. Biochemical Sfp PPTase activity, qHTS. Potency, µM, for inactives: largest response in the series, negative = inhibition, hits mostly inhibitors. Q9F4F7;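 further: the enzyme is Sfp with the accession as filed and its product quenches rhodamine fluorescence; 0% = enzyme reaction without inhibitor and -100% = no enzyme wells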
#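 Step 1, compound plus 15 nM Sfp-PPTase, 15 min, room temperature. Step 2, add rhodamine-CoA (5 uM) and BHQ-2-YbbR (12.5 uM). Step 3, read 525/598 nm fluorescence at 0 and 30 min.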
# HP1b chromo inh: inhibitors of HP1-beta chromodomain binding to methylated histone tails | 390,000 tested, 0.56% active | AID 540317 | AlphaScreen HP1-beta / biotin-H3K9me3 peptide binding | Potency, µM (highest dose often 114 µM), for inactives: at the top dose activity change, negative = inhibition, hits mostly inhibitors | P83916; further: nearly all actives have a fitted effect of over 70% in size
#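 Compound inhibition of the preformed complex between 50 nM HP1-beta and 50 nM biotinylated H3K9me3 peptide was read by AlphaScreen. Buffer was PBS pH 7.4 with 0.01% Tween-20. Incubations ran 30 min at room temperature, with 10 ug/mL donor/acceptor beads.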
# G9a inh: inhibitors of human histone lysine methyltransferase G9a. AID 504332. 350,000 tested, 8.8% active. Potency, µM (doses to about 102 µM), without a hit: at the highest dose activity, negative = inhibition, usual class: inhibitors. Q96KQ7. G9a H3K9 monomethylation, AlphaScreen, 2 h; further: on the % scale 0 is the no-effect control and ±100 the full control effect; nearly all actives have a fitted effect of over 75% in size
#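 G9a (20 nM) preincubated 15 min RT with compounds, then 500 nM biotinylated H3K9 peptide and 20 uM SAM added; 2 h RT reaction. Monomethyl-H3K9 product detected by AlphaScreen with anti-H3K9me1 antibody, streptavidin donor and anti-rabbit IgG acceptor beads.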
# BAZ2B block: BAZ2B (human) inhibition; Q9UIF8; AlphaScreen BAZ2B-H3K14Ac peptide displacement; Potency, µM (top dose mostly 114 µM), for inactives: top-dose activity change, negative = inhibition, actives largely listed as inhibitors; 360,000 tested, 4.4% active; further: on the % scale 0 is the no-effect control and ±100 the full control effect; nearly all actives have a fitted effect of over 60% in size
#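 BAZ2B 50 nM plus b-H3(5-23)K14Ac 50 nM, PBS pH 7.4/0.01% Tween-20, 30 min RT; compound added (max 110 uM), 30 min RT; streptavidin donor/Ni-chelate acceptor beads 10 ug/mL final, 20 min dark; AlphaScreen read.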
# JMJD2A Tudor inh: inhibitors of human JMJD2A Tudor domain; O75164; AlphaScreen JMJD2A-Tudor / H3K4me3 peptide binding; Potency, µM (top dose mostly 114 µM), without a hit: at the top dose activity change, negative = inhibition, usual class: inhibitors; 390,000 tested, 4.4% active; AID 504339; further: on the % scale 0 is the no-effect control and ±100 the full control effect; nearly all actives have a fitted effect of over 50% in size
# Starred values were filed as active, the others as inactive; ? = inconclusive; . = no result shown; [ ] = another dose, or the depositor's remark. The call rests on the fitted dose curve; in most records, active means well fitted curve in the direction sought with a large enough effect; inconclusive means small, poorly fitted or top-dose-only effect, or another doubt; inactive means no such curve, though single readings can be large; an effect the other way counts as inactive or inconclusive. Potency means the concentration at half of the fitted maximal effect.
SMILES,Sfp PPTase inh,HP1b chromo inh,G9a inh,BAZ2B block,JMJD2A Tudor inh
CCOC(=O)C1=C(C)N=C2c3ccccc3C(=O)C2C1c1ccc(Cl)cc1 (stereo not drawn),20%,?,40µM*,13µM*,40µM*
CN=c1scc(C)n1/N=C/c1ccc2c(c1)OCO2,-5%,-37%,?,40µM*,?
COc1ccc(S(=O)(=O)N2CCN(Cc3cccc(OC)c3OC)CC2)cc1,13%,21%,0%[0.501 µM],-11%,-9%
CCOC(=O)c1c(C)[nH]c(C)c1S(=O)(=O)N(C)CC(=O)NCc1ccc(F)cc1,12%,21%,15%,-14%,-14%
CCc1ccccc1NC(=O)CSc1nc2[nH]c(=O)cc(O)c2s1,?,14%,-45%,-37%,-6%
COc1ccccc1NC(=O)CSc1nnc(Cc2cccn2C)n1CCc1ccccc1,7%,-11%,?,50µM*,?
CCOc1ccc(N2C(=O)C(=O)/C(=C(/O)c3ccccc3)C2c2ccccc2[N+](=O)[O-])cc1 (stereo not drawn),?,7%,45µM*,-8%,-27%
CCN=c1scc(-c2ccccc2)n1/N=C/c1ccccn1,-22%,?,?,14µM*,28µM*
CCNC(=O)C1CC(=O)N(Cc2ccc(F)cc2)C(=Nc2ccc(OC)cc2)S1 (stereo not drawn),9%,29%,16%[59 µM],6%,-5%
CCn1cc(SCC(=O)NCC2CCCO2)c2ccccc21 (stereo not drawn),-2%,51%,?,4%,-7%
C#CCOCCOCCOCCNc1nc(N2CCN(C(=O)[C@H](CCCCN)n3cc([C@@H](N)C(C)CC)nn3)CC2)nc(N2CCN(C(=O)[C@H](CCCCN)n3cc([C@@H](N)CO)nn3)CC2)n1 (stereo partly drawn),3%,.,?,22µM*,.
COCCN(C(=O)C1CCN(C(=O)c2ccccc2C)CC1)c1c(N)n(CC(C)C)c(=O)[nH]c1=O,.,-12%,1.6µM*,?,89µM*
COc1ccc2cc(-c3cc(C(=O)OCC(=O)NC4CCS(=O)(=O)C4)c4ccccc4n3)ccc2c1 (stereo not drawn),?,56%,1%[59 µM],0%,-9%
N#CC(C#N)=C(N)/C(C#N)=C/c1cc(O)c(O)c(O)c1,40µM*,18µM*,5.6µM*,11µM*,18µM*
COc1ccccc1OCCCCN1CCCCC1,9%,10%,25%,-35%,-9%
Cc1ccc(S(=O)(=O)n2cnc3cc([N+](=O)[O-])ccc32)cc1C,4%,37%,-2%[12.7 µM],?,-34%
CCOC(=O)/C=C1\CN(Cc2cc(OC)c(OC)c(OC)c2)S(=O)(=O)c2ccc(C(F)(F)F)cc21,11%,23%,35µM*,?,-30%
Cc1ccnc(NC(=S)NC(=O)c2cncc(Br)c2)c1,9%,24%,0.63µM*,-39%,3%
C/C(=C\c1ccccc1)C1Nc2cccc3cccc(c23)N1,.,.,3%[2.33 µM],?,.
NC(=O)c1cc(-c2csc(NCCc3ccccc3)n2)ccc1O,?,?,35µM*,56µM*,?
N#Cc1c(-c2ccc(Cl)cc2)cc(-c2cccs2)nc1SCC(=O)O,40µM*,-18%,8.9µM*,22µM*,28µM*
NS(=O)(=O)c1ccc(CCNC(=O)C(=O)Nc2cc3c4c(c2)CC(=O)N4CCC3)cc1,.,26%,-29%,-19%,-3%
Cc1n[nH]c(C)c1CCCCOc1ccccc1,5%,13%,50µM*,-20%,-32%[57.1 µM]
O=C1C(=O)N(CCN2CCOCC2)C(c2ccccc2)/C1=C(\O)c1ccc2c(c1)OCCO2 (stereo not drawn),11%,9%,?,-15%,?
Nc1cc(N)cc(C(=O)OCC(=O)Nc2cc(S(=O)(=O)N3CCCCC3)ccc2Cl)c1,16%,50µM*,32µM*,25µM*,35µM*
SMILES,Sfp PPTase inh,HP1b chromo inh,G9a inh,BAZ2B block,JMJD2A Tudor inh
CCOc1cc(/C=C2/C(=O)N(c3ccccc3)N=C2C)ccc1OC(=O)c1cccs1,-18%,-2%,40µM*,50µM*,?
O=c1c2cc3c(cc2[nH]c(=S)n1Cc1ccco1)OCO3,20µM*,23%,40µM*,-25%,-7%
O=C1NC(=S)NC1=Cc1ccco1,.,35µM*,.,.,22µM*
CCOCCCNC(=O)Cc1ccc(OC)c(OC)c1,23%,47%,-3%[59 µM],-4%,-5%[57.1 µM]
CCOC(=O)C1CCCN(C(=S)Nc2ccc(S(=O)(=O)N3CCOCC3)cc2)C1 (stereo not drawn),.,41%,.,.,-3%
Cc1csc(NC(=O)Cc2coc3cc(C)c(C(C)C)cc23)n1,19%,15%,45µM*,?,-32%
CCOC(=O)c1sc2ccccc2c1S(=O)(=O)Nc1ccc(C(C)=O)cc1,.,19%,?,?,-25%
COC(=O)C1C(c2ccccc2)NC(=O)NC1(O)C(F)(F)Cl (stereo not drawn),15%,41%,-26%,-11%,-12%
O=C(Nc1cc(C(F)(F)F)ccc1N1CCCCC1)c1ccc(Br)o1,4%,5%,0%,?,8%
O=C(c1ccncc1)N1CCC[C@@]2(CCN(c3ccccn3)C2)C1,4%,.,13%[12.7 µM],.,.
Cc1ccc2[nH]c3c(=O)n(CC(=O)Nc4ccc(Br)cc4C)ncc3c2c1,.,2%,-3%[59 µM],7%[57.1 µM],-18%
C[n+]1ccc(/C=C/c2cccs2)cc1,-2%,21%,-37%[59 µM],-23%,-15%
COCCNC(=S)N(CCc1c(C)[nH]c2ccc(OC)cc12)Cc1ccco1,7%,?,50µM*,?,?
COc1ccccc1-c1ocnc1C(=O)Nc1ccc(N2CCOCC2)cc1N1CCOCC1,-14%,-13%,50µM*,-15%,?
CCOC(=O)C1(C)C(C(=O)OC)=C(c2ccc(OC)cc2)c2ccccc2N1C(=O)OC (stereo not drawn),-14%,48%,?,.,-21%
CCCn1c(N)c(C(=O)CSc2nc(C)cs2)c(=O)[nH]c1=O,18%,10%,3%[59 µM],1%,-10%
O=S(=O)(c1cccc(NC(=S)N2CCN(c3ccccc3)CC2)c1)C(F)F,1%,35%,16%,-11%,-16%
Cc1cc(C)nc(N2CCC(CNC(=O)CCc3ccccc3)CC2)n1,-7%,25%,-12%[12.7 µM],34%,-14%
CSc1ccccc1C(=O)Nc1cc2c(cc1C(=O)O)OCCCO2,4%,1%,2.8µM*,-27%,22µM*
Nc1c(O)ccc2c1C(=O)c1ccccc1C2=O,-8%,16µM*,2.5µM*,25µM*,?
Oc1ccccc1/C=N/n1cnn(Cc2ccccc2Cl)c1=S,?,2%,3.5µM*,-20%,18µM*
CCn1c(O)c(/C=C/C=C/C=Nc2ccccc2)sc1=S,?,?,14µM*,?,?

# High-throughput results: PubChem, National Center for Advancing Translational Sciences (NCATS)
